# From PubChem BioAssay (Tox21)
# Results filed as inconclusive are left out. Where a call stands in place of a potency, no number is given. Unmarked numbers belong to inactive results. Activity calls are given as the source filed them. The call rests on the fitted dose curve; in most records, active means well fitted cell-killing curve with a large enough effect in the repeat runs; inconclusive means weak or mixed curves, or effect the other way; inactive means flat fitted curve, though single readings scatter.
# Assay: cAMP Responsive Elements (CRE) small molecule antagonists, cell-based qHTS assay: qHTS cell viability counter screen (AID 2060913); further: nearly all actives have a fitted effect of over 40% in size
# Details: CRE-bla HEK293T viability, CellTiter-Glo luminescence, 5 h; series mostly up to 92.4 µM
# Method in brief: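 CRE-bla HEK293T cells (2,000/well, 18 h) given compound plus NKH477 0.25 uM final for 3 h at 37C; viability counter-screen by CellTiter-Glo luminescence in same wells after 30 min.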
SMILES,Potency,"viability change, negative = cytotoxic"
O=[N+]([O-])c1ccc(CCO)cc1,inactive,
OCCN1CCOCC1,inactive,
COC(=O)C1=C(C)NC(C)=C(C(=O)OC)C1c1ccccc1[N+](=O)[O-],inactive,
COC(=O)CC(C(C)=O)C(=O)OC (stereo not given),inactive,
O=[N+]([O-])c1cccc(S(=O)(=O)O)c1,inactive,
CN(C)CCC=C1c2ccccc2C=Cc2ccccc21,inactive,
CCCCOC(=O)CCS,inactive,
S=P(N1CC1)(N1CC1)N1CC1,inactive,
CCOC(=O)C(C)(C)C,inactive,
O=C(c1cc(O)c(O)c(O)c1)c1ccc(O)c(O)c1O,inactive,
C#C[C@]1(O)CC[C@H]2[C@@H]3CCc4cc(O)ccc4[C@H]3CC[C@@]21C,inactive,
CCCCCCCCCC(=O)N(C)C,inactive,
Cc1ccc(NC=O)c(C)c1,inactive,
N[C@@H](CCC(=O)N[C@@H](CS)C(=O)NCC(=O)O)C(=O)O,,4.12% [at 18.9 µM]
O=C(O)CCCCCCCCCCCBr,inactive,
O=C(CCC1CCN(Cc2ccccc2)CC1)c1ccc2c(c1)NCCCC2,inactive,
COc1cc(NCc2ccc3nc(N)nc(N)c3c2C)cc(OC)c1OC,inactive,
CN(CCCN1c2ccccc2CCc2ccccc21)CC(=O)c1ccc(Cl)cc1,inactive,
CCC(Cl)C(Cl)C(Cl)CC(Cl)C(Cl)C(C)Cl (stereo not given),inactive,
Cc1ccsc1C(=CCCN1CCC[C@@H](C(=O)O)C1)c1sccc1C,inactive,

SMILES,Potency,"viability change, negative = cytotoxic"
CC(C)(CO)[N+](=O)[O-],inactive,
CC(=O)CC(C)=O,inactive,
CC[C@H]1OC(=O)[C@H](C)[C@@H](O[C@H]2C[C@@](C)(OC)[C@@H](O)[C@H](C)O2)[C@H](C)[C@@H](O[C@@H]2O[C@H](C)C[C@H](N(C)C)[C@H]2O)[C@](C)(OC)C[C@@H](C)C(=O)[C@H](C)[C@@H](O)[C@]1(C)O,inactive,
CN1CCN2c3ccccc3Cc3ccccc3C2C1 (stereo not given),inactive,
O=C1O[C@H]([C@@H](O)CO)C(O)=C1O,inactive,
Cc1cc(C)cc(OCC2CNC(=O)O2)c1 (stereo not given),inactive,
O=C1NC(=O)[C@@]2(CCOc3ccc(F)cc32)N1,inactive,
O=C(O)c1cccnc1,inactive,
CCN1CCN(c2cc3c(cc2F)c(=O)c(C(=O)O)cn3C2CC2)CC1,inactive,
NC(=O)Nc1ccc(Cl)c(Cl)c1,inactive,
C[C@H]1C[C@H](O)c2ccsc2S1(=O)=O,inactive,
C1=COCCC1,inactive,
CCCc1nc2c(C)cc(-c3nc4ccccc4n3C)cc2n1Cc1ccc(-c2ccccc2C(=O)O)cc1,inactive,
CC(C)(C)c1ccc(C(=O)O)cc1,inactive,
CCOCN(C(=O)CS(=O)(=O)O)c1c(C)cccc1CC,inactive,
CC1(COc2ccc(CC3SC(=O)NC3=O)cc2)CCCCC1 (stereo not given),inactive,
[Cl][Eu]([Cl])[Cl],inactive,
O=C(CCNNC(=O)c1ccncc1)NCc1ccccc1,inactive,
Cn1c(N)c(N=O)c(=O)n(C)c1=O,inactive,
CC1=CCC2CC1C2(C)C (stereo not given),inactive,

# Assay: cAMP Responsive Elements (CRE) small molecule agonists, cell-based qHTS assay: qHTS cell viability counter screen (AID 2060914);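 further: viability read after 3 h of compound exposure; nearly all actives have a fitted effect of over 50% in size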
# Details: CRE-bla HEK293T viability, CellTiter-Glo luminescence, 5 h; series mostly up to 92.4 µM
# Method in brief: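 CRE-bla HEK293T cells in 10% dialyzed FBS medium were exposed to compounds for 3 h at 37C after 18 h plating. CellTiter-Glo was then added in the same wells, and luminescence was read after 30 min at room temperature.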
SMILES,Potency,"activity change, negative = cytotoxicity"
O=[N+]([O-])c1ccc(CCO)cc1,inactive,
OCCN1CCOCC1,inactive,
COC(=O)C1=C(C)NC(C)=C(C(=O)OC)C1c1ccccc1[N+](=O)[O-],inactive,
COC(=O)CC(C(C)=O)C(=O)OC (stereo not given),inactive,
O=[N+]([O-])c1cccc(S(=O)(=O)O)c1,inactive,
CN(C)CCC=C1c2ccccc2C=Cc2ccccc21,inactive,
CCCCOC(=O)CCS,inactive,
S=P(N1CC1)(N1CC1)N1CC1,inactive,
CCOC(=O)C(C)(C)C,inactive,
O=C(c1cc(O)c(O)c(O)c1)c1ccc(O)c(O)c1O,inactive,
C#C[C@]1(O)CC[C@H]2[C@@H]3CCc4cc(O)ccc4[C@H]3CC[C@@]21C,inactive,
CCCCCCCCCC(=O)N(C)C,inactive,
Cc1ccc(NC=O)c(C)c1,inactive,
N[C@@H](CCC(=O)N[C@@H](CS)C(=O)NCC(=O)O)C(=O)O,,-1.41% [at 18.9 µM]
O=C(O)CCCCCCCCCCCBr,inactive,
O=C(CCC1CCN(Cc2ccccc2)CC1)c1ccc2c(c1)NCCCC2,inactive,
COc1cc(NCc2ccc3nc(N)nc(N)c3c2C)cc(OC)c1OC,inactive,
CN(CCCN1c2ccccc2CCc2ccccc21)CC(=O)c1ccc(Cl)cc1,inactive,
CCC(Cl)C(Cl)C(Cl)CC(Cl)C(Cl)C(C)Cl (stereo not given),inactive,
Cc1ccsc1C(=CCCN1CCC[C@@H](C(=O)O)C1)c1sccc1C,inactive,

SMILES,Potency,"activity change, negative = cytotoxicity"
CC(C)(CO)[N+](=O)[O-],inactive,
CC(=O)CC(C)=O,inactive,
CC[C@H]1OC(=O)[C@H](C)[C@@H](O[C@H]2C[C@@](C)(OC)[C@@H](O)[C@H](C)O2)[C@H](C)[C@@H](O[C@@H]2O[C@H](C)C[C@H](N(C)C)[C@H]2O)[C@](C)(OC)C[C@@H](C)C(=O)[C@H](C)[C@@H](O)[C@]1(C)O,inactive,
CN1CCN2c3ccccc3Cc3ccccc3C2C1 (stereo not given),inactive,
O=C1O[C@H]([C@@H](O)CO)C(O)=C1O,inactive,
Cc1cc(C)cc(OCC2CNC(=O)O2)c1 (stereo not given),inactive,
O=C1NC(=O)[C@@]2(CCOc3ccc(F)cc32)N1,inactive,
O=C(O)c1cccnc1,inactive,
CCN1CCN(c2cc3c(cc2F)c(=O)c(C(=O)O)cn3C2CC2)CC1,inactive,
NC(=O)Nc1ccc(Cl)c(Cl)c1,inactive,
C[C@H]1C[C@H](O)c2ccsc2S1(=O)=O,inactive,
C1=COCCC1,inactive,
CCCc1nc2c(C)cc(-c3nc4ccccc4n3C)cc2n1Cc1ccc(-c2ccccc2C(=O)O)cc1,inactive,
CC(C)(C)c1ccc(C(=O)O)cc1,inactive,
CCOCN(C(=O)CS(=O)(=O)O)c1c(C)cccc1CC,inactive,
CC1(COc2ccc(CC3SC(=O)NC3=O)cc2)CCCCC1 (stereo not given),inactive,
[Cl][Eu]([Cl])[Cl],inactive,
O=C(CCNNC(=O)c1ccncc1)NCc1ccccc1,inactive,
Cn1c(N)c(N=O)c(=O)n(C)c1=O,inactive,
CC1=CCC2CC1C2(C)C (stereo not given),inactive,
